Bioassay records as filed in PubChem.
Only some compounds are listed: those with a hit (about 2.4% of all), similar ones and a draw of the others.
PERK inhibitor: block of dimerizer-induced PERK translation repression, primary screen, PERK inhibitor project, CHO PERK-DD cells, SEAP luminescence, HTS; Eukaryotic translation initiation factor 2-alpha kinase 3 (Homo sapiens), Q9NZJ5; CHO PERK-DD fusion, SEAP luminescence translation reporter; inhibition, % at 5.6 µM; hit rate 0.17% among 220,000; AID 1416, 2008;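 active = inhibition above the mean inhibition of all tested compounds plus 3 SD, set separately per screening campaign, cut at about 2.9% in these data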;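 note: PERK kinase domain activated by AP20187 dimerizer at 100 nM; 0% = DMSO with dimerizer and 100% = rapamycin at 8.4 µM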
PABP FP inh: PABP poly(A) RNA binding inhibitors, primary screen, biochemical, fluorescence polarization, uHTS; inhibition, % at 35 µM; hit rate 1% among 290,000; AID 2014, 2009;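 note: calls also rest on retests at 20 µM and on dose response follow-up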
eIF4H inh: human eIF4H binding inhibitors, primary screen, translation initiation inhibitor project, biochemical, uHTS, fluorescence polarization; Eukaryotic translation initiation factor 4H (Homo sapiens), Q15056; eIF4H fluorescence polarization binding assay; inhibition, % at 35 µM; hit rate 0.94% among 290,000; AID 2012, 2009;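 note: calls also rest on retests at 20 µM and on dose response follow-up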
MLLE-PAM2 inh: inhibitors of PABP1 MLLE–PAM2 peptide binding, primary screen, biochemical, fluorescence polarization, FITC-PAM2, GST-MLLE; AID 588489, 2011; inhibition, % at 20 µM; hit rate 0.36% among 360,000; in the data active = inhibition above about 35%, passing the limit was not always enough;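 note: plate controls were DMSO wells with GST-MLLE for no effect and wells lacking GST-MLLE protein for full effect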
eIF4E-4G inh: eIF4E–eIF4G protein interaction inhibitors, primary screen, biochemical, uHTS, TR-FRET, eIF4GI fragment | inhibition, % at 21.7 µM | hit rate 0.37% among 220,000 | Eukaryotic translation initiation factor 4E (Mus musculus) + Eukaryotic translation … | AID 782, 2007 | TR-FRET eIF4E-eIF4GI(517-606) binding, 2 h;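 active = inhibition above about 30%, limit read from the data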;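 note: 0% = full FRET control wells and 100% = background wells lacking eIF4GI fragment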
Target sequence (P63073 whole entry, looked up, the tested form may be a part): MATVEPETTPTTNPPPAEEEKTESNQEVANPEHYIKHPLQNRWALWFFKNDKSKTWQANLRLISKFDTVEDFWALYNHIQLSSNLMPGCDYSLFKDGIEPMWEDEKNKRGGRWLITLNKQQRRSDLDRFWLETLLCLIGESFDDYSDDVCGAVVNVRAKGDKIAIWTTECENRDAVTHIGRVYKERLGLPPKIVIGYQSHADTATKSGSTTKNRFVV
Target sequence (Q04637 whole entry, looked up, the tested form may be a part): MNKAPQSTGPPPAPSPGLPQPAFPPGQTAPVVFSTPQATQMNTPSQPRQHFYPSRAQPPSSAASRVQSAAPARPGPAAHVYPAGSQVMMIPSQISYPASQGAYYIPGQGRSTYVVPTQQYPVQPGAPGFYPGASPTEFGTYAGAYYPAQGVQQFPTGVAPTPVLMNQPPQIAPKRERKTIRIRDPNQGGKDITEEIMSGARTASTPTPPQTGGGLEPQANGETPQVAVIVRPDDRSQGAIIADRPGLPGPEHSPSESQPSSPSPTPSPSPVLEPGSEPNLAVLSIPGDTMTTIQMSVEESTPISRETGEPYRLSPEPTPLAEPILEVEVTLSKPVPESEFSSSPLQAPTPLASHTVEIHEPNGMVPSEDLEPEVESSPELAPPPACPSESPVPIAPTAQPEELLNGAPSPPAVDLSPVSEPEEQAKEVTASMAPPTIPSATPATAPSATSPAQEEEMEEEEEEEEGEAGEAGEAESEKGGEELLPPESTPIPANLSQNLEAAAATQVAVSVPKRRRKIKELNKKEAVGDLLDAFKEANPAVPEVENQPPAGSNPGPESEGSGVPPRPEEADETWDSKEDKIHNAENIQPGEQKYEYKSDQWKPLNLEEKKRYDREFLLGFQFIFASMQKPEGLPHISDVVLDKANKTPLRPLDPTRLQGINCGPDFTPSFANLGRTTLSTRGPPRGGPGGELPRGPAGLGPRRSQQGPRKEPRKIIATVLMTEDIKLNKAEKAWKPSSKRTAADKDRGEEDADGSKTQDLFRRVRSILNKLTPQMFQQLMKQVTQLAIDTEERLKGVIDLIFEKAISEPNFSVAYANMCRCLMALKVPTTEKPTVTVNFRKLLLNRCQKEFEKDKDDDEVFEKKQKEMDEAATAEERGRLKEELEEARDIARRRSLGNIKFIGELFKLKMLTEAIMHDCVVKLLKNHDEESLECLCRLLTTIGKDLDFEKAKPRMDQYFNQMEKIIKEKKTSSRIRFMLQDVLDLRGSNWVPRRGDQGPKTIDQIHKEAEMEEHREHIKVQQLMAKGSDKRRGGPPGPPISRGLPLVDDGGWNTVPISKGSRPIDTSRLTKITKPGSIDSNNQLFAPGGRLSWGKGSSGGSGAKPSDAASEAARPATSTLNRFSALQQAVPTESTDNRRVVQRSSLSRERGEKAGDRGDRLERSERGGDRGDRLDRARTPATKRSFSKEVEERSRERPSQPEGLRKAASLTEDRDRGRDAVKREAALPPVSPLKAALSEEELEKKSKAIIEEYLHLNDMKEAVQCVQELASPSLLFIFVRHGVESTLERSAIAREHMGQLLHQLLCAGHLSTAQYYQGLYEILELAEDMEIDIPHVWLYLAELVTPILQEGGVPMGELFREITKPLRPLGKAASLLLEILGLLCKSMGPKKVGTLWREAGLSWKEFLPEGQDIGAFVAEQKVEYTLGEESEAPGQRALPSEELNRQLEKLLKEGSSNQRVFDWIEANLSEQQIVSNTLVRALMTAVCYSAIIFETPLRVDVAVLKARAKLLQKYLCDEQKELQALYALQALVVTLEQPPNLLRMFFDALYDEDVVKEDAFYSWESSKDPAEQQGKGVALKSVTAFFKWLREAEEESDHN
M18AAP inhibitor: PfM18AAP inhibitors, malaria aminopeptidase, primary screen, biochemical, QFRET, recombinant enzyme; H-Glu-NHMec fluorogenic cleavage; inhibition, % at 7.35 µM; hit rate 1.2% among 290,000;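 active = inhibition above the campaign mean inhibition over all tested compounds plus 3 SD, cut at about 28% in these data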;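 note: 0% = plate median of test compound wells and 100% = 2 mM ZnCl2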
Active calls of the source: *; [ ] = dose if it differs, or a comment. Unless noted, the rule behind the calls is not given here.

Screening CC(=O)N1CCN(C(=O)Cn2c(=O)oc3ccccc32)CC1 returned PERK inhibitor 0, PABP FP inh 10, eIF4H inh -2, MLLE-PAM2 inh -2, eIF4E-4G inh 0 and M18AAP inhibitor -4.
`Cc1nc(NC(=S)Nc2ccccc2)sc1C` gave PERK inhibitor 0, PABP FP inh -7, eIF4H inh -4, MLLE-PAM2 inh 37*, eIF4E-4G inh -3 and M18AAP inhibitor -2.
`Brc1cccc(/C=N/Nc2nc(N3CCCCC3)nc(N3CCCCC3)n2)c1` gave PERK inhibitor 0, PABP FP inh -6, eIF4H inh 2, eIF4E-4G inh 0 and M18AAP inhibitor -8.
For Cc1ccc(C(=O)NC2CCN(CC(=O)Nc3cccc([N+](=O)[O-])c3)CC2)cc1 the results were PERK inhibitor 0, PABP FP inh -3, eIF4H inh 2, MLLE-PAM2 inh -3, eIF4E-4G inh -1 and M18AAP inhibitor -3.
Screening S=c1[nH]nc(C2CCCCC2)o1 returned PERK inhibitor 0, PABP FP inh -3, eIF4H inh 12, MLLE-PAM2 inh -85, eIF4E-4G inh 0 and M18AAP inhibitor 4.
C/C(=N\NC(=O)c1cccc([N+](=O)[O-])c1)c1ccco1 was read as PERK inhibitor -1, PABP FP inh inconclusive, eIF4H inh inconclusive, MLLE-PAM2 inh 10, eIF4E-4G inh 1 and M18AAP inhibitor 3.
`Cc1ccc(N2C(=O)C3C4C=CC(CNC(=S)Nc5cccc(Cl)c5)(O4)C3C2=O)cc1` (centres undefined) gave PERK inhibitor -1, PABP FP inh -15, eIF4H inh 4, MLLE-PAM2 inh 41*, eIF4E-4G inh 1 and M18AAP inhibitor 2.
For COc1ccc(C)cc1-n1nnnc1SCn1nnc2ccccc2c1=O the results were PERK inhibitor 0, PABP FP inh -1, eIF4H inh 2, MLLE-PAM2 inh 46*, eIF4E-4G inh -10 and M18AAP inhibitor -3.
Cc1cccc(N=C2N=C(N)c3ccccc32)c1 was read as PERK inhibitor 1, PABP FP inh -7, eIF4H inh -6, MLLE-PAM2 inh -12, eIF4E-4G inh 0 and M18AAP inhibitor -1.
For COc1ccc(C(=O)Cc2ccccc2)cc1OC the results were PERK inhibitor 4.8*, PABP FP inh -6, eIF4H inh 5, MLLE-PAM2 inh -3, eIF4E-4G inh 0 and M18AAP inhibitor 2.
Screening O=C(NCc1cccnc1)c1cccc(S(=O)(=O)NCc2ccccc2)c1 returned MLLE-PAM2 inh 13.
Screening Cc1noc(C)c1COc1ccc(C(=O)OCC(=O)Nc2cccc(S(=O)(=O)N3CCOCC3)c2)cc1 returned PERK inhibitor 0, PABP FP inh 3, eIF4H inh -1, MLLE-PAM2 inh -13, eIF4E-4G inh 6 and M18AAP inhibitor -18.
Screening Cn1c(COc2ccccc2)nnc1SCC(=O)Nc1ccc2c(c1)OCO2 returned PERK inhibitor 1, PABP FP inh 8, eIF4H inh -1, MLLE-PAM2 inh -11, eIF4E-4G inh 3 and M18AAP inhibitor -2.
For CCc1ccc(CNc2ccc(O)cc2)cc1 the results were PERK inhibitor 1, PABP FP inh 25, eIF4H inh 53, MLLE-PAM2 inh 0, eIF4E-4G inh 10 and M18AAP inhibitor 26.
`O=C(c1cccc(S(=O)(=O)NCc2ccccc2)c1)N1CCN(c2cccc(C(F)(F)F)c2)CC1` gave PABP FP inh 55*, eIF4H inh 16, MLLE-PAM2 inh 12 and M18AAP inhibitor -1.
Cc1cc(C(=O)NC2Cc3ccccc3C2)c(C)o1 was read as PERK inhibitor 0, PABP FP inh 72*, eIF4H inh 96*, MLLE-PAM2 inh 2, eIF4E-4G inh 4 and M18AAP inhibitor 1.
Cc1ccc(S(=O)(=O)Nc2ccc(N3CCOCC3)nc2)cc1 was read as PERK inhibitor 0, PABP FP inh -10, eIF4H inh inconclusive, MLLE-PAM2 inh -15, eIF4E-4G inh 2 and M18AAP inhibitor 11.
Nc1nonc1C(=O)N/N=C/c1ccc(-c2cccc(C(=O)O)c2)o1 was read as PERK inhibitor -1, PABP FP inh -12, eIF4H inh 55*, eIF4E-4G inh -1 and M18AAP inhibitor -4.
`Cc1ccccc1NC(=O)Cn1c(NCC(C)O)nc2ccccc21` (centres undefined) gave PERK inhibitor 1, PABP FP inh -2, eIF4H inh 1, MLLE-PAM2 inh -2, eIF4E-4G inh 2 and M18AAP inhibitor 5.
Screening COc1cc2c(cc1NC(=O)c1ccc(C)c([N+](=O)[O-])c1)oc1ccccc12 returned PERK inhibitor 1, PABP FP inh 87, eIF4H inh active, MLLE-PAM2 inh -15, eIF4E-4G inh 2 and M18AAP inhibitor -2.
`O=C1NC(=S)SC1=Cc1ccccc1Cl` gave MLLE-PAM2 inh 10.
`CCCCN(C(=O)CNC(=O)c1ccco1)C(C(=O)NC1CCCCC1)c1cccnc1` (centres undefined) gave PABP FP inh 0, eIF4H inh -7, MLLE-PAM2 inh 5 and M18AAP inhibitor 2.
Screening O=C1CSC(=S)N1/N=C/c1cc(Br)c(O)c(Br)c1 returned PABP FP inh inconclusive, eIF4H inh inconclusive, MLLE-PAM2 inh 143 and M18AAP inhibitor 40*.
`COc1ccc(C(C)(C)C)cc1NC(=S)NCCN1CCOCC1` gave PERK inhibitor 1, PABP FP inh 57*, eIF4H inh -2, MLLE-PAM2 inh 5, eIF4E-4G inh -2 and M18AAP inhibitor -4.
COc1ccc(C(=O)N/N=C/c2ccc(OC)c(COc3ccccc3)c2)cc1 was read as PABP FP inh 0, eIF4H inh -4, MLLE-PAM2 inh 8 and M18AAP inhibitor -5.
For CCCCCCCCCCCCCCCC[n+]1ccc(/C=N/O)cc1 the results were PERK inhibitor -1, PABP FP inh 10, eIF4H inh 13, MLLE-PAM2 inh 4, eIF4E-4G inh 70*[fluorescence artefact?] and M18AAP inhibitor -5.
`CCOC(=O)c1c(N)sc2c1CCC(CC)C2` (centres undefined) gave PERK inhibitor 0, PABP FP inh -2, eIF4H inh 7, MLLE-PAM2 inh 18, eIF4E-4G inh 8 and M18AAP inhibitor 11.
